In PubChem BioAssay (EPA / NIEHS):
Values joined by “and” are separate entries in the source; they are usually repeats but may differ in a detail not shown here. Equal entries are not always repeated. Some structures have more than one record in an assay (separate samples or runs), and their calls can disagree. Active and inactive are the calls of the source. How the source made its calls: active means hit-call score of the fitted dose curve at least 0.9, where 1 is the maximum; inactive means score below 0.9.

Assays:
[1] = read-out: Urokinase-type plasminogen activator receptor (uPAR), PLAUR (gene 5329); test: BSK_4H_uPAR: BioMAP Diversity Plus: 4H Assay for Urokinase-type plasminogen activator receptor (uPAR) Biomarker Activity (AID 2283030); details: primary human endothelial cells (HUVEC); actives raise or lower the signal
How it was run: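 Chemicals are dosed onto human vascular endothelial primary cells (umbilical vein). After 24 h, uPAR is read by ELISA. Gain or loss of signal is fitted relative to DMSO.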

[2] = read-out: Vascular endothelial growth factor receptor 2 (Homo sapiens) (UniProt P35968); test: BSK_4H_VEGFRII: BioMAP Diversity Plus: 4H Assay for Vascular endothelial growth factor receptor 2 (VEGFR2) Biomarker Activity (AID 2283031); details: primary human endothelial cells (HUVEC); actives raise or lower the signal;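 on AC50: cell-surface VEGFR2 protein level quantified by ELISA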
How it was run: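 VEGFRII levels on human vascular endothelial primary cells were determined by ELISA at 24 hours post-dosing, with gain- or loss-of-signal fitted against DMSO controls.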

[3] = read-out: Human Leukocyte Antigen - DR isotype (HLADR), HLA-DRA (gene 3122); test: BSK_BE3C_HLADR: BioMAP Diversity Plus: BE3C Assay for Human Leukocyte Antigen - DR isotype (HLADR) Biomarker Activity (AID 2283032); details: primary human bronchial epithelial cells; actives raise or lower the signal
How it was run: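 Human primary bronchial epithelial cells (BE3C system) exposed to compound for 24 hours; cell-surface HLA-DR measured by ELISA, fitted bidirectionally relative to DMSO. Total protein by SRB in parallel cultures tracked cytotoxicity.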

[4] = read-out: Vascular cell adhesion molecule 1 (VCAM1), VCAM1 (gene 7412); test: BSK_4H_VCAM1: BioMAP Diversity Plus: 4H Assay for Vascular cell adhesion molecule 1 (VCAM1) Biomarker Activity (AID 2283033); details: primary human endothelial cells (HUVEC); actives raise or lower the signal
How it was run: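 Primary human umbilical vein endothelial cells, 4H stimulation system, treated for 24 h; cell-surface VCAM-1 quantified by ELISA. Bidirectional fitting against DMSO; cytotoxicity tracked by SRB total-protein staining in parallel cultures.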

[5] = read-out: Interferon-gamma inducible Protein 10 (IP10), CXCL10 (gene 3627); test: BSK_BE3C_IP10: BioMAP Diversity Plus: BE3C Assay for Interferon-gamma inducible Protein 10 (IP10) Biomarker Activity (AID 2283034); details: primary human bronchial epithelial cells; actives raise or lower the signal
How it was run: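 Primary human bronchial epithelial cells, with IP-10 measured by ELISA 24 hours after chemical dosing. Bidirectional fit against DMSO; cytotoxicity checked by SRB total protein staining in parallel cultures.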

[6] = read-out: Monokine induced gamma interferon (MIG), CXCL9 (gene 4283); test: BSK_BE3C_MIG: BioMAP Diversity Plus: BE3C Assay for Monokine induced gamma interferon (MIG) Biomarker Activity (AID 2283035); details: primary human bronchial epithelial cells; actives raise or lower the signal
How it was run: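 MIG level was determined by ELISA after 24 h chemical treatment of primary human bronchial epithelial cells. Values were fitted bidirectionally with DMSO as the negative control and activity baseline.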

[7] = read-out: Transforming growth factor beta 1 (TGFb1), TGFB1 (gene 7040); test: BSK_BE3C_TGFb1: BioMAP Diversity Plus: BE3C Assay for Transforming growth factor beta 1 (TGFb1) Biomarker Activity (AID 2283036); details: primary human bronchial epithelial cells; actives raise or lower the signal
How it was run: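 Primary human bronchial epithelial cells dosed with chemical; TGF-b1 measured by ELISA 24 h after dosing. Bidirectional curve fitting against DMSO negative control; SRB total-protein staining in parallel cultures gauged cytotoxicity.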

[8] = read-out: Plasminogen activator inhibitor-1 (PAI1), SERPINE1 (gene 5054); test: BSK_BE3C_PAI1: BioMAP Diversity Plus: BE3C Assay for Plasminogen activator inhibitor-1 (PAI1) Biomarker Activity (AID 2283037); details: primary human bronchial epithelial cells; actives raise or lower the signal
How it was run: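 Primary human bronchial epithelial cells (BE3C system) exposed 24 h; PAI-1 quantified by ELISA. Parallel sulforhodamine B staining of total protein flags cytotoxicity. Bidirectional fit versus DMSO.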

[9] = read-out: Urokinase-type plasminogen activator receptor (uPAR), PLAUR (gene 5329); test: BSK_BE3C_uPAR: BioMAP Diversity Plus: BE3C Assay for Urokinase-type plasminogen activator receptor (uPAR) Biomarker Activity (AID 2283039); details: primary human bronchial epithelial cells; actives raise or lower the signal
How it was run: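 Primary human bronchial epithelial cells dosed for 24 h; uPAR quantified by ELISA with bidirectional fitting against DMSO. Overt cytotoxicity assessed in parallel cultures by SRB total-protein staining (0.1% SRB, 560 nm).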

[10] = read-out: Interleukin-6 (IL6), IL6 (gene 3569); test: BSK_CASM3C_IL6: BioMAP Diversity Plus: CASM3C Assay for Interleukin-6 (IL6) Biomarker Activity for (AID 2283040); details: primary human coronary artery smooth muscle cells; actives raise or lower the signal
[11] = read-out: Tissue plasminogen activator (tPA), PLAT (gene 5327); test: BSK_BE3C_tPA: BioMAP Diversity Plus: BE3C Assay for Tissue plasminogen activator (tPA) Biomarker Activity (AID 2283041); details: primary human bronchial epithelial cells; actives raise or lower the signal
How it was run: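 Primary human bronchial epithelial cells in the BE3C system, exposed to compound for 24 h. tPA was quantified by ELISA; DMSO served as baseline, with gain or loss of signal fitted. Cytotoxicity checked in parallel cultures by SRB total-protein staining.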

[12] = read-out: Interleukin-8 (IL8), CXCL8 (gene 3576); test: BSK_CASM3C_IL8: BioMAP Diversity Plus: CASM3C Assay for Interleukin-8 (IL8) Biomarker Activity (AID 2283042); details: primary human coronary artery smooth muscle cells; actives raise or lower the signal;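 further: IL-8 protein level quantified by ELISA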
[13] = read-out: Human Leukocyte Antigen - DR isotype (HLADR), HLA-DRA (gene 3122); test: BSK_CASM3C_HLADR: BioMAP Diversity Plus: CASM3C Assay for Human Leukocyte Antigen - DR isotype (HLADR) Biomarker Activity (AID 2283043); details: primary human coronary artery smooth muscle cells; actives raise or lower the signal;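 further: cell-surface HLA-DR protein level quantified by ELISA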
[14] = read-out: Macrophage colony-stimulating factor (MCSF), CSF1 (gene 1435); test: BSK_CASM3C_MCSF: BioMAP Diversity Plus: CASM3C Assay for Macrophage colony-stimulating factor (MCSF) Biomarker Activity (AID 2283044); details: primary human coronary artery smooth muscle cells; actives raise or lower the signal;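 further: M-CSF protein amount quantified by ELISA after 24 h exposure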
[15] = read-out: Low-density lipoprotein receptor (LDLR), LDLR (gene 3949); test: BSK_CASM3C_LDLR: BioMAP Diversity Plus: CASM3C Assay for Low-density lipoprotein receptor (LDLR) Biomarker Activity (AID 2283045); details: primary human coronary artery smooth muscle cells; actives raise or lower the signal;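 further: LDLR protein level on the cell surface quantified by ELISA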
[16] = read-out: Monocyte Chemoattractant Protein-1 (MCP1), CCL2 (gene 6347); test: BSK_CASM3C_MCP1: BioMAP Diversity Plus: CASM3C Assay for Monocyte Chemoattractant Protein-1 (MCP1) Biomarker Activity (AID 2283046); details: primary human coronary artery smooth muscle cells; actives raise or lower the signal;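 further: MCP-1 level quantified by ELISA 24 h after dosing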
[17] = BSK_CASM3C_Proliferation: Cell Proliferation Assessment in the BioMAP Diversity Plus: CASM3C Assay (AID 2283047); details: primary human coronary artery smooth muscle cells;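 further: sulforhodamine B total protein stain as relative cell number at 560 nm; sub-confluent cells exposed 48 h before staining; fitted both ways against DMSO so gain or loss of cell number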
[18] = read-out: Monokine induced gamma interferon (MIG), CXCL9 (gene 4283); test: BSK_CASM3C_MIG: BioMAP Diversity Plus: CASM3C Assay for Monokine induced gamma interferon (MIG) Biomarker Activity (AID 2283048); details: primary human coronary artery smooth muscle cells; actives raise or lower the signal;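 further: MIG protein level measured by ELISA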
[19] = read-out: serum amyloid A (SAA), SAA1 (gene 6288); test: BSK_CASM3C_SAA: BioMAP Diversity Plus: CASM3C Assay for serum amyloid A (SAA) Biomarker Activity (AID 2283049); details: primary human coronary artery smooth muscle cells; actives raise or lower the signal;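 further: SAA protein level quantified by ELISA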
[20] = read-out: urokinase plasminogen activator (uPA), PLAU (gene 5328); test: BSK_BE3C_uPA: BioMAP Diversity Plus: BE3C Assay for urokinase plasminogen activator (uPA) Biomarker Activity (AID 2283038); details: primary human bronchial epithelial cells; actives raise or lower the signal
How it was run: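 Measured by ELISA: uPA from human primary bronchial epithelial cells 24 h after chemical treatment. Values derive from bidirectional curve fitting with DMSO serving as negative control. Total protein by SRB staining in parallel wells flagged overt cytotoxicity.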

Measured: AC50

CCCCCCC(C)OC(=O)CCCCC(=O)OC(C)CCCCCC (stereo unspecified)
not listed: [20]
inactive: all other assays above

OCC(F)(F)C(F)(F)C(F)(F)C(F)(F)C(F)(F)C(F)(F)F
active: [1] 47.8 µM | [3] 41.7 µM | [6] 45.1 µM and 54.8 µM | [17] 46.6 µM and 54.9 µM
inactive: [1] | [2] | [3] | [4] | [5] | [8] | [20] | [9] | [10] | [11] | [12] | [13] | [14] | [15] | [16] | [18] | [19]

Nc1ccc([N+](=O)[O-])cc1O
active: [9] 20 µM
not listed: [20]
inactive: all other assays above

CCCCOCCOCCOC(=O)CCCCC(=O)OCCOCCOCCCC
inactive: all assays above

CCCCCCCOC(=O)c1ccccc1C(=O)OCCCCCCC
active: [1] 4.08 µM
not listed: [20]
inactive: all other assays above

O=C(Cl)C(F)(F)C(F)(F)C(F)(F)C(F)(F)C(F)(F)C(F)(F)C(F)(F)C(F)(F)F
active: [2] 30 µM | [3] 50 µM and 48.6 µM and 50.7 µM | [5] 39.8 µM and 36.6 µM and 44.6 µM | [6] 55.3 µM and 46.6 µM and 46.1 µM | [20] 51.7 µM and 48.2 µM and 47.1 µM | [9] 47.8 µM and 53.7 µM and 48.4 µM | [11] 27.5 µM and 22.8 µM
inactive: [1] | [2] | [4] | [8] | [10] | [11] | [12] | [13] | [14] | [15] | [16] | [17] | [18] | [19]

O=C(O)C(F)(OC(F)(F)C(F)(OC(F)(F)C(F)(F)C(F)(F)F)C(F)(F)F)C(F)(F)F (stereo unspecified)
not listed: [7]
inactive: all other assays above

OCC(F)(F)C(F)(F)C(F)(F)C(F)F
inactive: [1] | [2] | [3] | [4] | [5] | [6] | [8] | [20] | [9] | [10] | [11] | [12] | [13] | [14] | [15] | [16] | [17] | [18] | [19]
active: [15] 0.292 µM

CO[Si](OC)(c1ccccc1)c1ccccc1
active: [5] 26.6 µM | [10] 31.5 µM | [13] 39.1 µM | [14] 33.2 µM | [15] 30.8 µM | [16] 36.7 µM | [17] 34.2 µM | [19] 30.9 µM
inactive: all other assays above

CCCCNc1ccccc1
not listed: [20]
inactive: all other assays above

CCc1ccc(C(c2ccc(CC)cc2)C(Cl)Cl)cc1
active: [1] 32.3 µM | [2] 13.1 µM | [3] 13.6 µM | [4] 28.5 µM | [5] 20 µM | [8] 20 µM | [11] 14.1 µM
not listed: [20]
inactive: all other assays above
